Test results taken from PubChem BioAssay AID1159580 (chemical genetic matrix, 2015).
“And” between values parts separate entries of the source, which are not always exact repeats. Identical values can stand only once. Out of some 5,500 compounds screened, about 2,000 (36%) were called active. About 18% were inconclusive and are not listed. No stated cut-off is given here; in the data, active means normalized growth mostly below about 0.91 (no sharp cut-off); inconclusive means no clear call, values can overlap the other calls; inactive means mostly above about 0.92. The list shows a part of the results.

Assay: chemical genetic growth profiling, strain panel (AID 1159580);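 further: tested at 20 µM; growth read once vehicle control cultures reached saturation at 30 °C; 1 = growth at the plate median or of vehicle wells; lower values mean less growth of the strain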
Conditions: growth OD
[1] = S. cerevisiae deletion strains, locus YGR229C, strain SMI1, active compounds read low
[2] = S. cerevisiae deletion strains, locus YMR263W, strain SAP30, active compounds read low
[3] = S. cerevisiae deletion strains, locus YMR307W, strain GAS1, active compounds read low
[4] = S. cerevisiae deletion strains, locus YPL055C, strain LGE1, active compounds read low
[5] = S. cerevisiae deletion strains, locus YPL241C, strain CIN2, active compounds read low
[6] = S. cerevisiae deletion strains, locus YAL013W, strain DEP1, active compounds read low
[7] = S. cerevisiae deletion strains, locus YAL040C, strain CLN3, active compounds read low
[8] = S. cerevisiae deletion strains, locus YCL061C, strain MRC1 (second series), active compounds read low
[9] = S. cerevisiae deletion strains, locus YDR363W, strain ESC2, active compounds read low
[10] = S. cerevisiae deletion strains, locus YER002W, strain NOP16, active compounds read low
[11] = S. cerevisiae deletion strains, locus YNL175C, strain NOP13, active compounds read low
[12] = S. cerevisiae deletion strains, locus YNL197C, strain WHI3, active compounds read low
[13] = S. cerevisiae deletion strains, locus YNL224C, strain SQS1, active compounds read low
[14] = S. cerevisiae deletion strains, locus YOR083W, strain WHI5 (second series), active compounds read low

Measured: normalized growth

OC[C@H]1O[C@@H](n2cnc3c(NCc4ccco4)ncnc32)[C@H](O)[C@@H]1O
active: S. cerevisiae deletion strains, locus YOL012C, strain htz1 2.36 [resistant]
inactive: S. cerevisiae deletion strains, locus YBR021W, strain FUR4, active compounds read low 1.02 | S. cerevisiae deletion strains, locus YBR229C, strain ROT2, active compounds read low 1.01 | S. cerevisiae deletion strains, locus YCL029C, strain bik1, active compounds read low 1.01 | S. cerevisiae deletion strains, locus YDL035C, strain GPR1, active compounds read low 1.01 | S. cerevisiae deletion strains, locus YDL074C, strain BRE1, active compounds read low 1.05 | S. cerevisiae deletion strains, locus YDL101C, strain DUN1, active compounds read low 1.03 | S. cerevisiae deletion strains, locus YDL185W, strain tfp1, active compounds read low 1 | S. cerevisiae deletion strains, locus YDL192W, strain arf1, active compounds read low 1 | S. cerevisiae deletion strains, locus YDR101C, strain arx1, active compounds read low 1.02 | S. cerevisiae deletion strains, locus YDR150W, strain NUM1, active compounds read low 1.01 | S. cerevisiae deletion strains, locus YDR162C, strain NBP2, active compounds read low 1.02 | S. cerevisiae deletion strains, locus YDR318W, strain mcm21, active compounds read low 1 | S. cerevisiae deletion strains, locus YDR388W, active compounds read low 0.998 | S. cerevisiae deletion strains, locus YDR502C, strain sam2, active compounds read low 0.998 | S. cerevisiae deletion strains, locus YEL061C, strain CIN8, active compounds read low 1.01 | S. cerevisiae deletion strains, locus YER110C, active compounds read low 1 | S. cerevisiae deletion strains, locus YER155C, strain BEM2, active compounds read low 1.02 | S. cerevisiae deletion strains, locus YER167W, strain BCK2, active compounds read low 1 | S. cerevisiae deletion strains, locus YGL078C, strain dbp3, active compounds read low 0.999 | S. cerevisiae deletion strains, locus YGL086W, strain mad1, active compounds read low 1.02 | S. cerevisiae deletion strains, locus YGL248W, strain PDE1, active compounds read low 1.01 | S. cerevisiae deletion strains, locus YGR135W, strain pre9, active compounds read low 1 | [1] 1.02 | S. cerevisiae deletion strains, locus YGR252W, strain gcn5, active compounds read low 0.971 | S. cerevisiae deletion strains, locus YHR030C, strain SLT2, active compounds read low 1 and 1.06 | S. cerevisiae deletion strains, locus YHR079C, strain IRE1 (second series), active compounds read low 1.01 | S. cerevisiae deletion strains, locus YHR079C, strain IRE1, active compounds read low 1.04 | S. cerevisiae deletion strains, locus YHR094C, strain hxt1, active compounds read low 1 | S. cerevisiae deletion strains, locus YHR129C, strain ARP1, active compounds read low 1.02 | S. cerevisiae deletion strains, locus YHR200W, strain rpn10, active compounds read low 1.01 | S. cerevisiae deletion strains, locus YIL066C, strain RNR3, active compounds read low 1.01 | S. cerevisiae deletion strains, locus YIL073C, strain SPO22, active compounds read low 1.01 | S. cerevisiae deletion strains, locus YIL125W, strain kgd1, active compounds read low 1.01 | S. cerevisiae deletion strains, locus YIR030C, strain dcg1, active compounds read low 1.01 | S. cerevisiae deletion strains, locus YJL095W, strain BCK1, active compounds read low 1.06 and 1.02 | S. cerevisiae deletion strains, locus YJL134W, strain LCB3, active compounds read low 1.01 | S. cerevisiae deletion strains, locus YJL168C, strain set2, active compounds read low 1.01 | S. cerevisiae deletion strains, locus YJL187C, strain SWE1 (second series), active compounds read low 1.04 | S. cerevisiae deletion strains, locus YJR043C, strain POL32, active compounds read low 1.01 | S. cerevisiae deletion strains, locus YJR066W, strain TOR1, active compounds read low 0.974 | S. cerevisiae deletion strains, locus YKL009W, strain mrt4, active compounds read low 1.02 | S. cerevisiae deletion strains, locus YKL068W, active compounds read low 0.995 | S. cerevisiae deletion strains, locus YKL085W, strain MDH1 (second series), active compounds read low 0.993 | S. cerevisiae deletion strains, locus YKL085W, strain MDH1, active compounds read low 0.993 | S. cerevisiae deletion strains, locus YKL190W, strain CNB1, active compounds read low 1.01 | S. cerevisiae deletion strains, locus YKR001C, strain vps1, active compounds read low 1.01 | S. cerevisiae deletion strains, locus YLR039C, strain RIC1, active compounds read low 1.04 | S. cerevisiae deletion strains, locus YLR058C, strain SHM2, active compounds read low 1.02 | S. cerevisiae deletion strains, locus YLR102C, strain apc9, active compounds read low 1 | S. cerevisiae deletion strains, locus YLR113W, strain HOG1, active compounds read low 1.03 | S. cerevisiae deletion strains, locus YLR262C, strain YPT6, active compounds read low 1.06 | S. cerevisiae deletion strains, locus YLR268W, strain sec22, active compounds read low 1.04 | S. cerevisiae deletion strains, locus YLR330W, strain CHS5, active compounds read low 1.01 | S. cerevisiae deletion strains, locus YLR342W, strain FKS1 (second series), active compounds read low 1.01 | S. cerevisiae deletion strains, locus YLR371W, strain rom2, active compounds read low 1 | S. cerevisiae deletion strains, locus YLR418C, strain cdc73, active compounds read low 1.01 | S. cerevisiae deletion strains, locus YML016C, strain PPZ1, active compounds read low 1.01 | S. cerevisiae deletion strains, locus YML032C, strain rad52, active compounds read low 0.988 | S. cerevisiae deletion strains, locus YML124C, strain tub3, active compounds read low 0.996 | S. cerevisiae deletion strains, locus YMR078C, strain ctf18, active compounds read low 0.998 | S. cerevisiae deletion strains, locus YMR223W, strain ubp8, active compounds read low 1 | [2] 1.02 | [3] 1.04 | S. cerevisiae deletion strains, locus YNL067W, strain RPL9B, active compounds read low 1.04 | S. cerevisiae deletion strains, locus YNL183C, strain NPR1, active compounds read low 0.991 | S. cerevisiae deletion strains, locus YNL233W, strain BNI4, active compounds read low 1.05 | S. cerevisiae deletion strains, locus YNL250W, strain rad50, active compounds read low 1.02 | S. cerevisiae deletion strains, locus YNL271C, strain bni1, active compounds read low 1 | S. cerevisiae deletion strains, locus YNL298W, strain CLA4, active compounds read low 0.995 | S. cerevisiae deletion strains, locus YNL307C, strain MCK1, active compounds read low 1.01 | S. cerevisiae deletion strains, locus YNR052C, strain pop2, active compounds read low 0.996 | S. cerevisiae deletion strains, locus YOL147C, strain pex11, active compounds read low 0.998 | S. cerevisiae deletion strains, locus YOR061W, strain CKA2, active compounds read low 1.01 | S. cerevisiae deletion strains, locus YOR069W, strain VPS5, active compounds read low 1.01 | S. cerevisiae deletion strains, locus YOR136W, strain idh2, active compounds read low 1 | S. cerevisiae deletion strains, locus YOR144C, strain elg1, active compounds read low 0.987 | S. cerevisiae deletion strains, locus YOR184W, strain ser1, active compounds read low 0.999 | S. cerevisiae deletion strains, locus YOR231W, strain MKK1, active compounds read low 1.05 | S. cerevisiae deletion strains, locus YOR316C, strain cot1, active compounds read low 1 | [4] 1.03 | [5] 1 | S. cerevisiae deletion strains, locus YPL256C, strain CLN2, active compounds read low 1.06 | S. cerevisiae deletion strains, locus YPR119W, strain clb2, active compounds read low 1 | S. cerevisiae deletion strains, locus YPR141C, strain kar3, active compounds read low 1.01 | S. cerevisiae deletion strains, locus YPR163C, strain tif3, active compounds read low 1 | S. cerevisiae deletion strains, locus YPR167C, strain met16, active compounds read low 1.01 | S. cerevisiae deletion strains, strain wtn01, active compounds read low 1.04 | S. cerevisiae strains, strain wild type, active compounds read low 1.01

Cc1ccccc1CNc1ncnc2c1ncn2C1OC(CO)C(O)C1O (stereo not given)
inactive: [6] 1.01 | [7] 0.997 | [8] 0.999 | [9] 1.03 | [10] 1.01 | [1] 1.02 | [2] 1 | [11] 1.01 | [12] 0.995 | [13] 1.01 | S. cerevisiae deletion strains, locus YNL322C, strain KRE1, active compounds read low 1.01 | [14] 1.01 | [4] 1.01

CNc1ncnc2c1ncn2[C@@H]1O[C@H](CO)[C@H](O)C1O (stereo not given in full)
inactive: [6] 1.02 | [7] 1 | [8] 0.993 | [9] 0.996 | [10] 0.978 | [1] 1.01 | [3] 1.01 | S. cerevisiae deletion strains, locus YNL153C, strain GIM3, active compounds read low 1.01 | [11] 0.996 | [12] 0.999 | [13] 1 | [14] 1 | [5] 1
